Experimental findings from PubChem BioAssay AID1645838 (ICCB-Longwood Screening Facility, Harvard Medical School, 2021) are described below.

Screen size: about 2,000 compounds; about 100 (5%) were called active. Cut-off read from the data, not from the text of the source: active = z-score above about 2; inactive = the rest. Shown is part of a subset that was picked to be rich in actives.

The assay can be described thus: modulators of mitochondrial supercomplex assembly, cell-based, luminescence, Hoechst nuclei count (AID 1645838).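 For all read-outs here: control cybrid cells.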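 For z-score: higher means more mitochondrial supercomplex formation.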 Conditions: Cells, luminescence/Hoechst cell count ratio, supercomplex reporter; for z-score: stronger effect = higher value; for cell count: measured here: cell number, Hoechst nuclei count.
Setting [1] is: library stock concentration (final well concentration not given) 80 uM.
Setting [2] is: library stock concentration (final well concentration not given) 46 uM.
[3] abbreviates: library stock concentration (final well concentration not given) 278 uM.
[4] abbreviates: library stock concentration (final well concentration not given) 1.67 mM.
Setting [5] is: library stock concentration (final well concentration not given) 10 mM.
The mark [6] stands for this setting: library stock concentration (final well concentration not given) 400 uM.
Where [7] appears, read: library stock concentration (final well concentration not given) 2 mM.

For the compound `CCCCC[C@H](O)/C=C/[C@H]1C2COC(C2)[C@@H]1C/C=C/CCCC(=O)O` (stereo partly specified), the z-score is -0.6 (inactive) and the cell count came to 5320.

Consider `Cc1cc(Nc2cc(N3CCN(C)CC3)nc(Sc3ccc(NC(=O)C4CC4)cc3)n2)n[nH]1`, for which the outcome was “inactive; censored for cell count” (library stock 80 µM), “inactive; censored for cell count” (library stock 400 µM), “inactive; censored for cell count” (library stock 2 mM) and “inactive; censored for cell count” (library stock 10 mM). Moreover, the z-score under setting [1] is 5.13 (active). The cell count under setting [1] is 1630.

For the compound `CCCCC(C)(C)[C@H](O)/C=C/[C@H]1C=CC(=O)[C@@H]1CCCCCCC(=O)O`, the z-score is 0.218 (inactive) and the cell count stood at 4930.

Consider `CCCCC[C@@H](O)/C=C/[C@H]1[C@H](O)CC(=O)[C@@H]1C/C=C\CCCC(=O)O`, for which the z-score is -0.0831 (inactive) and the cell count came out at 5100.

On to `CCCCCCCCCCCCCCP(=O)(O)O`, for which the z-score was 1.99 (active) and the cell count was determined as 4360.

As to `CCCCCCCCCCCC(=O)O`, the z-score is 0.0111 (inactive) and the cell count is 5210.

Turning to `CCCCCCCCCCCCCCCCCCCCCCCCCCCCCCO`, the z-score is -1.19 (inactive) and the cell count was found to be 5750.

In the case of `O=C(O)CCn1nnc2ccccc21`, the z-score is, setting by setting: under setting [2], -0.598 (inactive); under setting [3], -0.676 (inactive); under setting [4], -0.406 (inactive); under setting [5], -0.311 (inactive). The cell count is, setting by setting: under setting [2], 7120; under setting [3], 7440; under setting [4], 7310; under setting [5], 7490.

As to `Cn1cncc1[C@@](N)(c1ccc(Cl)cc1)c1ccc2c(c1)c(-c1cccc(Cl)c1)cc(=O)n2C`, the z-score was 0.384 (inactive) under setting [1], 1.69 (inactive) under setting [6], 2.04 (active) under setting [7] and 1.89 (inactive) under setting [5]. Besides, the cell count was 5540 under setting [1], 3990 under setting [6], 3590 under setting [7] and 3700 under setting [5].

Consider `CCCCCCCC/C=C\CCCCCCCCCCCCCC(=O)N[C@@H](CO)[C@H](O)/C=C/CCCCCCCCCCCCC`, for which the z-score was 0.191 (inactive) and the cell count is 5540.

`CCCCC[C@H]1/C=C/[C@@H]2[C@@H](C/C=C\CCCC(=O)O1)[C@@H](O)C[C@H]2O`: the z-score was -1.49 (inactive) and the cell count came to 5780.

Regarding `Cn1c2cc(S(C)=O)sc2c2cnn(Cc3cccc(N)c3)c(=O)c21` (stereo unspecified), the z-score is 0.266 (inactive) under setting [2], 0.15 (inactive) under setting [3], -0.3 (inactive) under setting [4] and -0.338 (inactive) under setting [5]. The cell count runs as follows: under setting [2], 6150; under setting [3], 6110; under setting [4], 6540; under setting [5], 6600.

With `O=P(O)(O)O[C@H]1[C@@H](O)[C@H](O)[C@@H](OP(=O)(O)O)[C@H](OP(=O)(O)O)[C@H]1O`, the z-score is -0.14 (inactive) and the cell count came out at 4340.

Regarding `COC(=O)NC(C)CNc1nccc(-c2cn(C(C)C)nc2-c2cc(Cl)cc(NS(C)(=O)=O)c2F)n1` (stereo unspecified), the z-score was -0.459 (inactive) under setting [2], -0.411 (inactive) under setting [3], 0.775 (inactive) under setting [4] and 4.21 (active) under setting [5]. The cell count under setting [2] came out at 6450, the cell count under setting [3] is 6190, the cell count under setting [4] amounted to 4330 and the cell count under setting [5] is 1620.

Regarding `CCN(C)C(=O)Oc1cccc(C(C)N(C)C)c1` (stereo unspecified), the z-score by setting is: under setting [1], -0.403 (inactive); under setting [6], -0.339 (inactive); under setting [7], -0.314 (inactive); under setting [5], -0.639 (inactive). Besides, the cell count runs as follows: under setting [1], 6790; under setting [6], 6310; under setting [7], 6660; under setting [5], 6230.

As to `CC(C)(C)n1nc(Cc2cccc3ccccc23)c2c(N)ncnc21`, the z-score is -0.348 (inactive) and the cell count amounted to 5760.

Consider `CC(C)(C)n1nc(-c2ccc(Cl)cc2)c2c(N)ncnc21`, for which the z-score was -0.14 (inactive) under setting [1], 0.32 (inactive) under setting [6], 0.695 (inactive) under setting [7] and 1.68 (inactive) under setting [5]. Moreover, the cell count is 5420 under setting [1], 5110 under setting [6], 5300 under setting [7] and 4150 under setting [5].

In the case of `Cc1ccc(-c2nn(C(C)(C)C)c3ncnc(N)c23)cc1`, the z-score by setting is: under setting [2], 0.0479 (inactive); under setting [3], 0.621 (inactive); under setting [4], 1.98 (active); under setting [5], 5.9 (active). Also, the cell count was 6410 under setting [2], 5940 under setting [3], 6220 under setting [4] and 4640 under setting [5].

`COc1cc(Cc2cnc(N)nc2N)c2c(c1OC)OC(C1CC1)C=C2` (stereo unspecified): the z-score was -0.274 (inactive) under setting [1], -0.19 (inactive) under setting [6], -0.518 (inactive) under setting [7] and -0.337 (inactive) under setting [5]. Besides, the cell count reads like this: under setting [1], 5160; under setting [6], 5070; under setting [7], 5260; under setting [5], 4960.

In the case of `CC(Sc1nc2ccccc2[nH]1)C(=O)N/N=C/c1cc(Br)ccc1O` (stereo unspecified), the z-score is -0.336 (inactive) and the cell count was found to be 5170.

Consider `CC(Sc1nc2ccccc2[nH]1)C(=O)NN=Cc1cc(Br)ccc1O` (stereo unspecified), for which the z-score reads like this: under setting [2], -1.02 (inactive); under setting [3], -0.707 (inactive); under setting [4], -0.734 (inactive); under setting [5], 3.92 (active). For the same compound, the cell count under setting [2] amounted to 7560, the cell count under setting [3] amounted to 6830, the cell count under setting [4] stood at 7060 and the cell count under setting [5] was 3080.

For the compound `CC/C=C\C/C=C\C/C=C\C/C=C\C/C=C\C/C=C\CCC(=O)NCCO`, the z-score was -0.366 (inactive) and the cell count amounted to 5340.

Consider `COc1ccc(CCOC2CCCCC2N2CCC(O)C2)cc1OC` (stereo unspecified), for which the z-score is 0.0501 (inactive) under setting [1], 0.255 (inactive) under setting [6], -0.0276 (inactive) under setting [7] and -0.648 (inactive) under setting [5]. Moreover, the cell count reads like this: under setting [1], 5440; under setting [6], 4950; under setting [7], 5110; under setting [5], 5070.

Consider `CN1CCN(c2ccc(Nc3cc(-c4cccc(-n5ccc6cc(C7CC7)cc(F)c6c5=O)c4CO)cn(C)c3=O)nc2)CC1`, for which the z-score under setting [2] was -0.128 (inactive), the z-score under setting [3] is 0.295 (inactive), the z-score under setting [4] was 0.189 (inactive) and the z-score under setting [5] is 2.34 (active). In addition, the cell count by setting is: under setting [2], 6870; under setting [3], 6260; under setting [4], 6670; under setting [5], 4620.

As to `Cc1ccc(-c2ccc3c(c2)C=C(C(=O)Nc2ccc(C[N+](C)(C)C4CCOCC4)cc2)CCC3)cc1`, the z-score reads like this: under setting [1], 0.0335 (inactive); under setting [6], -0.0352 (inactive); under setting [7], 0.025 (inactive); under setting [5], 0.462 (inactive). For the same compound, the cell count by setting is: under setting [1], 6000; under setting [6], 5610; under setting [7], 5740; under setting [5], 4810.
